# Source: PubChem BioAssay
# HepG2 viability: qHTS for Inhibitors of TGF-b: Cytotox Counterscreen; HepG2 CAGA-GFP viability, ATP luminescence, 18 h; Potency, µM (highest dose often 46.1 µM), without a hit: at the top dose activity change, negative = cytotoxicity, most hits filed as cytotoxic; 410,000 tested, 0.76% active
#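 HepG2 CAGA-GFP cells (1000/well, DMEM with 1% FBS) received compound, then TGF-beta at 500 pg/mL final, and were incubated 18 hours at 37 degrees C. Viability was read by CellTiter-Glo luminescence. Media-only wells were set as complete cell-killing and DMSO as no toxicity.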
# HT1080NT lethal: qHTS for induction of synthetic lethality in tumor cells producing 2HG: qHTS for the HT-1080-NT fibrosarcoma cell line | HT-1080-NT fibrosarcoma viability, CellTiter-Glo ATP luminescence, 48 h | Potency, µM (titrated, usually from 46.1 µM), for inactives: at the highest dose activity, negative = less viability, usual class: cytotoxic | 360,000 tested, 1.6% active | AID 686970, 2013;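 also: NT is the 2HG producing partner of a matched IDH1 knockdown line; 0% = DMSO-treated cells and -100% = media-only wells without cells; nearly all actives have a fitted effect of over 55% in size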
#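 A 48-hour cytotoxicity screen used HT-1080-NT cells plated 2 hours before compound delivery. ATP-based CellTiter-Glo luminescence measured viability, normalized to DMSO and no-cell controls.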
# TGFb SMAD3 inh: qHTS for Inhibitors of TGF-b; AID 588855, 2011; Potency, µM (doses to about 46.1 µM), inactives show top-dose activity, negative = inhibition, usual class: inhibitors; 410,000 tested, 1.2% active; HepG2 CAGA-GFP TGF-b/SMAD3 reporter, GFP fluorescence, 18 h; TGF-beta stimulated, 500 pg/mL final; also: % is scaled to controls: 0 for no effect and ±100 for the full control effect; nearly all actives have a fitted effect of over 65% in size
#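 HEPG2 CAGA-GFP cells (1000/well, DMEM with 1% FBS) were pre-incubated 2 h at 37 degrees C, given compound by pin tool, then stimulated with TGF-beta at 500 pg/mL final for 18 h before per-cell GFP fluorescence imaging.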
# HT1080 IDH1KD tx: qHTS for induction of synthetic lethality in tumor cells producing 2HG: qHTS for the HT-1080-IDH1KD cell line. HT-1080 IDH1 knockdown viability, ATP luminescence, 48 h. 360,000 tested, 2% active. Potency, µM (top dose mostly 46.1 µM), for the others: at the highest dose activity, negative = toxicity, actives largely listed as cytotoxic;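 also: 0% = DMSO wells and -100% = cell-free medium wells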
#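 Using the IDH1-knockdown HT-1080 line run in the same batch and compound series as the NT line, viability after 48 h at 37 °C was determined by CellTiter-Glo luminescence and expressed as % activity.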
# ATXN viability: Viability Counterscreen for Primary qHTS for Inhibitors of ATXN expression; Potency, µM (titrated, usually from 56.7 µM), actives largely listed as cytotoxic; S2 cells (HEK-293 line with an ATXN2-luciferase reporter) viability, CellTiter-Fluor protease fluorescence, 24 h; AID 651635, 2014; 400,000 tested, 0.49% active; also: nearly all actives have a fitted effect of over 40% in size
# ATXN2 expr inh: Primary qHTS for Inhibitors of ATXN expression. HEK-293 ATXN2-luciferase reporter, luminescence, 24 h. Potency, µM (doses to about 57 µM), for inactives: at the highest dose activity change, negative = inhibition, actives largely listed as inhibitors. 360,000 tested, 0.72% active. AID 1745845, 2022; also: % is scaled to controls: 0 for no effect and ±100 for the full control effect; nearly all actives have a fitted effect of over 55% in size
#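 ATXN2-luciferase reporter cells (luciferase flanked by upstream and downstream ATXN2 gene portions) were treated 24 h at 37 °C with compounds at up to 57 uM. SteadyGlo luminescence gave expression; GF-AFC fluorescence gave viability.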
# Starred values were filed as active, the others as inactive; i = inactive; ? = inconclusive; nt = not tested or not shown; [ ] = remark or other dose. Shown are actives, neighbours in structure and some others; about 3.8% of the full set was active somewhere. Calls follow the shape of the dose curve; as a rule, active = well fitted curve in the direction sought with a large enough effect; inconclusive = small, poorly fitted or top-dose-only effect, or another doubt; inactive = no such curve, though single readings can be large; an effect the other way counts as inactive or inconclusive. Potency is read from the fitted curve at half-maximal effect.
SMILES,HepG2 viability,HT1080NT lethal,TGFb SMAD3 inh,HT1080 IDH1KD tx,ATXN viability,ATXN2 expr inh
Cc1cc(NC(=O)CSc2nc(C(C)C)nc3c2c(=O)n(C)c(=O)n3C)no1,-6%,11%,1%,-5%,i,-12%
CCOc1ccc(/C=C/C(=O)c2cc(Br)ccc(=O)c2O)cc1,-55%,?,7.9µM*,23µM*,nt,-14%
O=C(N/N=C/c1ccc(F)cc1)c1sccc1OCc1ccc(F)cc1,-28%,13µM*,-7%,16µM*,?,9%
N#Cc1nc(-c2ccccc2)cc(-c2ccccc2)n1,nt,6%,nt,17%,nt,nt
CCCN1CCC(=NNc2ccc(S(N)(=O)=O)cc2[N+](=O)[O-])CC1,-40%,-2%,-38%,1%,i,33%
COCCCOc1cc(C[C@@H](C[C@H](N)[C@@H](O)C[C@H](C(=O)NCC(C)(C)C(N)=O)C(C)C)C(C)C)ccc1OC,nt,nt,nt,nt,i,6%
Cc1oc2c(c(=O)c1C)C(=O)CC(c1ccccc1)C2 (stereo unspecified),2%,8%,14%,6%,i,-6%
CS(=O)(=O)c1ccc(-c2cn3ccccc3n2)cc1,nt,nt,nt,nt,i,23%
Cc1nc2ccccc2nc1C,3%,nt,1%,nt,nt,nt
COc1ccc(C(C)=O)cc1CC1(C)C(=O)Nc2ccc(-c3cccc(C(F)(F)F)c3)cc21 (stereo unspecified),-106%,?,16µM*,?,i,?
COc1ccccc1-c1ccnc(-n2ncc(C(=O)NCc3cccc(C)n3)c2C)n1,nt,nt,nt,nt,i,nt
CCOC(=O)c1c(-c2ccc(-c3ccccc3)cc2)csc1NC(=O)CNCCN(C)C,i,9.2µM*,?,9.2µM*,?,?
O=C1C(C=Nc2ccccc2O)=C(O)c2ccccc21,-14%,6.3µM*,-27%,6.3µM*,i,51%
CN1C2=NCCN2C(=O)c2cc(Cl)ccc21,-51%,-3%,?,0%,i,5%
O=C(C[n+]1cc(Br)cc(Br)c1)c1ccc(I)cc1,9%,nt,6%,nt,nt,nt
COc1ccc(CC(N)c2csc(Nc3nc(C)cnc3C)n2)cc1 (stereo unspecified),-25%,?,-2%,?,i,-8%
COc1ccc(Cn2c(=O)c3[nH]cnc3n(-c3ccccc3C)c2=O)cc1,4%,12µM*,-1%,12µM*,?,-13%
O=C(CCc1cccnc1)NCC1Cc2cccc(-c3ncccn3)c2O1 (stereo unspecified),nt,nt,nt,nt,i,nt
Cc1ccc(C(=O)N/C(=C\c2ccc(-c3cccc([N+](=O)[O-])c3)o2)C(=O)NCCCN(C)C)cc1,-71%,18µM*,?,15µM*,?,?
COc1ccc2cc(C(=O)C3CCCN(Cc4cccc(C)n4)C3)ccc2c1 (stereo unspecified),-30%,?,?,23µM*,i,-13%
C=CCn1c(CNc2ccccc2)nnc1SCC(=O)N/N=C/c1ccccc1O,-28%,?,?,?,i,18µM*
CC(C)C[C@H](NC(=O)c1[nH]cnc1C(=O)Nc1ccc(Cl)cc1)C(=O)OC(C)(C)C,-55%,?,?,?,28µM*,?
CCC(C)OC(=O)c1[nH]c2c(c1C)C(=O)CC(c1ccc(N(C)C)cc1)C2 (stereo unspecified),-15%,?,-25%,23µM*,?,-36%
CN(C)CCCN(C(=O)c1cc(-c2cccs2)nc2ccccc12)c1nc2ccc(F)cc2s1,-113%,8.2µM*,?,21µM*,?,?
COC(=O)c1ccc(NC(=O)CC2C(=O)N(c3ccc(F)cc3)C(=O)N2Cc2ccc(OC)cc2)cc1 (stereo unspecified),-24%,nt,?,nt,nt,nt
SMILES,HepG2 viability,HT1080NT lethal,TGFb SMAD3 inh,HT1080 IDH1KD tx,ATXN viability,ATXN2 expr inh
Nc1cc(Nc2ccccc2)ccn1,1%,-1%,-1%,-10%,i,-15%
O=C(/C=C/c1ccc(-c2ccccc2[N+](=O)[O-])o1)c1ccc(F)cc1,11µM*,16µM*,?,-28%[9.24 µM],?,?
Cc1cc(C)c(O)c(-c2cc(C(=O)Nc3ccc(S(=O)(=O)N4CCOCC4)cc3)[nH]n2)c1,-60%,21µM*,?,?,?,18µM*
COc1ccc(-n2nc(C(=O)NCc3ccco3)c3ccccc3c2=O)cc1,-15%,?,7%,10µM*,i,-20%
CC(C)CC(N)c1csc(NC(=O)C(c2ccccc2)c2ccccc2)n1 (stereo unspecified),13µM*,7.3µM*,?,2.9µM*,?,?
O=C(NC(c1cccnc1)c1ccc2c(c1)OCO2)C1CCN(CCOc2ccc(Cl)cc2Cl)CC1 (stereo unspecified),-47%,?,?,18µM*,?,?
Cc1ccc(/C(O)=C/c2nc3ccccc3oc2=O)cc1,-2%,-12%,?,23µM*,i,-5%
O=C(Nc1ccncc1)c1cnn2c1NC(=C1CC1)C=C2C(F)F,2%,nt,1%,nt,nt,nt
C[C@@H]1CN([C@@H](C)CO)C(=O)c2cc(C#CC3CCCCC3)cnc2O[C@@H]1CN(C)S(=O)(=O)c1ccc(F)cc1,-21%,-29%,?,-29%,20µM*,?
COc1cc(Cl)c(C)cc1NC(=O)c1cn(C2CCCC2)c(=O)c2c1c1ccccc1n2C,3%,nt,0%,nt,i,-7%
COc1ccc(CCNC(=O)c2ccc([N+](=O)[O-])cc2Cl)cc1OC,-6%,-7%,8%,6%,i,-27%
COC[C@@H](c1ccc(C(F)(F)F)cc1)N1CCN(C2(C)CCN(C(=O)c3c(C)ncnc3C)CC2)C[C@H]1C,nt,nt,nt,nt,i,-11%
Cn1c(/C(C#N)=C/c2ccccc2Br)nc2ccccc21,-53%,nt,nt,nt,nt,nt
O=C(Nc1cccnc1)c1cn(-c2ccccc2)nc1-c1cccs1,-23%,0%,-20%,0%,i,5%
O=C(/C=C/c1cn(CC(O)CN2CCCCC2)c2ccccc12)c1ccccc1 (stereo unspecified),5%,?,?,16µM*,nt,-1%
